Ten molecules from PubChem BioAssay (EPA / NIEHS) can be followed below.

Results filed as inconclusive are left out. Some compounds were tested as several samples or in several runs, with calls that do not always agree. The source made the active and inactive calls. The calls were made as follows, unless noted: active = hit-call score of the fitted dose curve at least 0.9, where 1 is the maximum; inconclusive = response in the unintended direction; inactive = score below 0.9.

Assay [1] addresses Bile acid receptor (Homo sapiens) (UniProt Q96RI1). Nature of the assay: OT_FXR_FXRSRC1_0480: Odyssey Thera (OT) 8-hour HEK293T Protein-Complementation Assay for Farnesoid X receptor/SRC-1 Co-activator (AID 2283383). In short, it runs like this:
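PCA, HEK293T, 8 h compound exposure; FXR–SRC-1 binding reconstitutes split reporter; fluorescence intensity; positive-direction fit vs DMSO.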

Assay [2] deals with Retinoic acid receptor RXR-alpha (Homo sapiens) (UniProt P19793). As to the kind of experiment: OT_NURR1_NURR1RXRa_0480: Odyssey Thera (OT) 8-hour HEK293T Protein Complementation Assay for Nurr1/retinoid X receptor (RXR) (AID 2283385). The procedure, abridged:
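Interaction of bait and prey reconstitutes a functional reporter, whose fluorescence was measured in HEK293T cells dosed with compound for 8 hours. Signal gain relative to DMSO defined the single endpoint.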

Assay [3] has the same target. Nature of the assay: OT_NURR1_NURR1RXRa_1440: Odyssey Thera (OT) 24-hour HEK293T Protein Complementation Assay for Nurr1/retinoid X receptor (RXR) (AID 2283386). In short, it runs like this: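 Steps: fragment-tagged Nurr1 and RXRα expressed in HEK293T; compounds added; after 24 h, complemented reporter quantified by fluorescence intensity; signal increase over DMSO fitted as the single endpoint.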

The target of assay [4] is Peroxisome proliferator-activated receptor gamma (Homo sapiens) (UniProt P37231). As to the kind of experiment: OT_PPARg_PPARgSRC1_0480: Odyssey Thera (OT) 8-hour Protein-Complementation Assay for Peroxisome Proliferator-activated Receptor Gamma / SRC-1 Co-activator (AID 2283387).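 Also: nuclear to cytoplasmic split Venus YFP fluorescence ratio reporting PPARg SRC-1 interaction.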 The procedure, abridged: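 HEK293T transiently transfected with PPARg and SRC-1 fused to Venus YFP fragments, compounds 8 h at 37C. Fixed, Draq5-stained cells imaged; nuclear/cytoplasmic 488 nm fluorescence ratio over at least 350 cells per image; gain fitted versus DMSO.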
Peroxisome proliferator-activated receptor gamma (Homo sapiens), sequence (P37231 whole entry, looked up, the tested form may be a part): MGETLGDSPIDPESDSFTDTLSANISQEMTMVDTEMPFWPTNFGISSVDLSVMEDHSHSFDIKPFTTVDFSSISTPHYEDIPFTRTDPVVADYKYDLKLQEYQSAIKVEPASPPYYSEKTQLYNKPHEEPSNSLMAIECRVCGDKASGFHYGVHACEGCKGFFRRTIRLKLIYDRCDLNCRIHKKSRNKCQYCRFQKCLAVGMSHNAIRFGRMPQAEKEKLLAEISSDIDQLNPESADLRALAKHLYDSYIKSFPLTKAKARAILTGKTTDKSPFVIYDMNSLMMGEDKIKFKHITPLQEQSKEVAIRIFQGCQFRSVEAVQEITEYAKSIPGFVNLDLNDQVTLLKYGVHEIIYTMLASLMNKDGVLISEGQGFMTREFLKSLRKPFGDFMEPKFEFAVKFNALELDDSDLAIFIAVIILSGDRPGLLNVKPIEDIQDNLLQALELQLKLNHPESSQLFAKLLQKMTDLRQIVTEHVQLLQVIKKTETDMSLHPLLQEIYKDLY

For assay [5] the target is unchanged. Nature of the assay: OT_PPARg_PPARgSRC1_1440: Odyssey Thera (OT) 24-hour Protein-Complementation Assay for Peroxisome Proliferator-activated Receptor Gamma/ SRC-1 Co-activator (AID 2283388). The procedure, abridged:
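Transient HEK293T, YFP fragments 1-158/159-239 (mutant IFP1/IFP2) fused to PPARg/SRC-1; 24 h dosing; fix 4% formaldehyde, Draq5; Opera imaging 488/635 nm; N/C ratio, gain vs DMSO.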

Read-out in assay [6]: Tumor necrosis factor receptor superfamily member 6 (Homo sapiens) (UniProt P25445)
Nature of the assay: LTEA_HepaRG_FAS: Life Technologies and Expression Analysis (LTEA) Assay for Fas cell surface death receptor (FAS) using HepaRG (AID 2283447; active = hit-call score of the fitted dose curve at least 0.9, where 1 is the maximum; inactive = score below 0.9). Conditions: mRNA level, 48 h; actives raise or lower the signal. The procedure, abridged: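 Differentiated human HepaRG cells, pre-cultured 48 h, were exposed in duplicate for 48 h to 8-point half-log concentrations (top 100 uM, 0.5% DMSO) in serum-free induction medium; FAS mRNA measured by qRT-PCR, normalized to ACTB/GAPDH/POLR2A, bidirectional fit versus DMSO.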

Read-out in assay [7]: Cyclin Dependent Kinase Inhibitor 1A (CDKN1A), CDKN1A (gene 1026)
Nature of the assay: LTEA_HepaRG_CDKN1A: Life Technologies and Expression Analysis (LTEA) Assay for Cyclin Dependent Kinase Inhibitor 1A (CDKN1A) using HepaRG (AID 2283450; active = hit-call score of the fitted dose curve at least 0.9, where 1 is the maximum; inactive = score below 0.9). The note with it: mRNA level, 48 h; actives raise or lower the signal. The procedure, abridged: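 Cryopreserved HepaRG cells were plated and cultured 48 h, then switched to serum-free induction medium. Chemicals (eight half-log concentrations, top 100 uM, 0.5% DMSO) were applied for 48 h. Lysates underwent qRT-PCR for CDKN1A with housekeeping normalization.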

Assay [8] in a line: CEETOX_H295R_OHPREG: CeeTox H295R High-throughput Steroidogenesis Assay for OH-Pregnenolone (OHPREG) (AID 2283434; active = hit-call score of the fitted dose curve at least 0.9, where 1 is the maximum; inactive = score below 0.9). Conditions: actives raise or lower the signal. The procedure, abridged:
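Readout: HPLC-MS/MS of 17alpha-hydroxypregnenolone in medium after 48 h chemical exposure of H295R cells pretreated with forskolin. Values fitted bidirectionally relative to DMSO; chemicals reducing viability to 20–70% were retested after 10-fold dilution.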

A short description of assay [9]: CEETOX_H295R_OHPROG: CeeTox H295R High-throughput Steroidogenesis Assay for OH-Progesterone (OHPROG) (AID 2283435; active = hit-call score of the fitted dose curve at least 0.9, where 1 is the maximum; inactive = score below 0.9;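 as to AC50: human adrenal H295R cells primed 48 h with 10 µM forskolin; 17alpha-hydroxyprogesterone secreted into medium measured by HPLC-MS/MS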). Conditions: actives raise or lower the signal. In short, it runs like this:
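Steps: seed H295R cells and adhere overnight; stimulate with 10 uM forskolin for 48 h; replace with chemical-containing medium (0.1% DMSO) for 48 h; extract medium with MTBE; quantify 17alpha-hydroxyprogesterone by reverse-phase C18 HPLC-MS/MS against a 7-point curve.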

The nature of assay [10]: CEETOX_H295R_PROG: CeeTox H295R High-throughput Steroidogenesis Assay for Progesterone (PROG) (AID 2283442; active = hit-call score of the fitted dose curve at least 0.9, where 1 is the maximum; inactive = score below 0.9). Conditions: actives raise or lower the signal. In short, it runs like this:
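Adrenal H295R line, forskolin-stimulated (10 uM, 48 h) before dosing. 48 h exposure, 0.1% DMSO vehicle. Secreted progesterone by reverse-phase HPLC with ESI+ MS/MS quantification; DMSO-normalised bidirectional curve fit.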

Read-out in assay [11]: Fatty acid synthase (Homo sapiens) (UniProt P49327)
Nature of the assay: LTEA_HepaRG_FASN: Life Technologies and Expression Analysis (LTEA) Assay for Fatty Acid Synthase (FASN) using HepaRG (AID 2283448; active = hit-call score of the fitted dose curve at least 0.9, where 1 is the maximum; inactive = score below 0.9). Conditions: mRNA level, 48 h; actives raise or lower the signal. In short, it runs like this:
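Cells were plated, cultured 48 h, switched to serum-free induction medium, then dosed in duplicate (max 100 uM, half-log dilutions, 0.5% DMSO) for 48 h. RNA was then isolated and FASN quantified by qRT-PCR.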

Read-out in assay [12]: Cyclin D2 (CCND2), CCND2 (gene 894)
Nature of the assay: LTEA_HepaRG_CCND2: Life Technologies and Expression Analysis (LTEA) Assay for Cyclin D2 (CCND2) using HepaRG (AID 2283449; active = hit-call score of the fitted dose curve at least 0.9, where 1 is the maximum; inactive = score below 0.9;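 also: CCND2 transcript measured by TaqMan qRT-PCR and normalised to three housekeeping genes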). The note with it: mRNA level, 48 h; actives raise or lower the signal. The procedure, abridged: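 In this HepaRG study, an eight-point concentration series (max 100 uM, 0.5% DMSO) is applied for 48 h. CCND2 mRNA change is derived by qRT-PCR normalised to ACTB, GAPDH and POLR2A.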

Assay [13] addresses Bile acid receptor (Homo sapiens) (UniProt Q96RI1). As to the kind of experiment: OT_FXR_FXRSRC1_1440: Odyssey Thera (OT) 24-hour HEK293T Protein-Complementation Assay for Farnesoid X receptor/SRC-1 Co-activator (AID 2283384). The procedure, abridged: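 Measures ligand-driven FXR–SRC-1 co-activator recruitment in HEK293T via fragment complementation, fluorescence intensity at 24 h. DMSO served as negative control and baseline for gain-of-signal fitting.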

Assay [14] can be described thus: CEETOX_H295R_11DCORT: CeeTox H295R High-throughput Steroidogenesis Assay for 11-Deoxycortisol (11DCORT) (AID 2283432; active = hit-call score of the fitted dose curve at least 0.9, where 1 is the maximum; inactive = score below 0.9). The note with it: actives raise or lower the signal. The procedure, abridged:
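H295R cells prestimulated 48 h with 10 uM forskolin, then exposed 48 h to chemical in 0.1% DMSO. 11-Deoxycortisol in medium quantified by HPLC-MS/MS after MTBE extraction; bidirectional fit versus DMSO. MTT viability read in same wells.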

Assay [15] in a line: CEETOX_H295R_CORTIC: CeeTox H295R High-throughput Steroidogenesis Assay for Corticosterone (CORTIC) (AID 2283437; active = hit-call score of the fitted dose curve at least 0.9, where 1 is the maximum; inactive = score below 0.9;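 also: corticosterone secreted into medium quantified by mass spectrometry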). Conditions: actives raise or lower the signal. The procedure, abridged: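 Steps: seed H295R, adhere overnight; 10 uM forskolin 48 h; replace with chemical (0.1% DMSO) 48 h; extract medium with MTBE; quantify corticosterone by HPLC-MS/MS; score bidirectionally vs DMSO.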

Assay [16] can be described thus: CEETOX_H295R_CORTISOL: CeeTox H295R High-throughput Steroidogenesis Assay for Cortisol (AID 2283438; active = hit-call score of the fitted dose curve at least 0.9, where 1 is the maximum; inactive = score below 0.9). Conditions: actives raise or lower the signal. In short, it runs like this:
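Cortisol synthesis by H295R cells is measured 48 h after chemical dosing, following a 48 h stimulation with 10 uM forskolin. Hormone is extracted and quantified by HPLC-MS/MS, and activity is fitted bidirectionally against the DMSO control.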

The nature of assay [17]: CEETOX_H295R_DOC: CeeTox H295R High-throughput Steroidogenesis Assay for DOC (AID 2283439; active = hit-call score of the fitted dose curve at least 0.9, where 1 is the maximum; inactive = score below 0.9). Conditions: actives raise or lower the signal. In short, it runs like this:
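Steps: seed H295R, adhere overnight; 10 uM forskolin 48 h; replace with chemical medium (0.1% DMSO) 48 h; collect medium, MTBE extraction, HPLC-MS/MS for DOC. Viability then checked by MTT; cytotoxic chemicals diluted until viability ≥70%.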

A short description of assay [18]: CEETOX_H295R_ESTRADIOL: CeeTox H295R High-throughput Steroidogenesis Assay for Estradiol (AID 2283440; active = hit-call score of the fitted dose curve at least 0.9, where 1 is the maximum; inactive = score below 0.9;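 also: estradiol secreted into medium quantified by LC-MS/MS after dansyl derivatisation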). The note with it: actives raise or lower the signal. The procedure, abridged: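 Following OECD 456 with minor changes, H295R cells received 10 uM forskolin for 48 h and then test chemical for 48 h. Hormone output was read by HPLC-MS/MS, with cytotoxic concentrations diluted until MTT viability reached ≥70%.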

Assay [19] in a line: CEETOX_H295R_ESTRONE: CeeTox H295R High-throughput Steroidogenesis Assay for Estrone (AID 2283441; active = hit-call score of the fitted dose curve at least 0.9, where 1 is the maximum; inactive = score below 0.9). The note with it: actives raise or lower the signal. The procedure, abridged: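 Estrone secreted into medium quantified by LC-MS/MS after dansyl chloride derivatization, following 48 h chemical exposure (0.1% DMSO final) of forskolin-prestimulated (10 uM, 48 h) H295R cells; gain or loss fitted against DMSO; MTT viability in same wells.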

Bile acid receptor (Homo sapiens), sequence (Q96RI1 whole entry, looked up, the tested form may be a part): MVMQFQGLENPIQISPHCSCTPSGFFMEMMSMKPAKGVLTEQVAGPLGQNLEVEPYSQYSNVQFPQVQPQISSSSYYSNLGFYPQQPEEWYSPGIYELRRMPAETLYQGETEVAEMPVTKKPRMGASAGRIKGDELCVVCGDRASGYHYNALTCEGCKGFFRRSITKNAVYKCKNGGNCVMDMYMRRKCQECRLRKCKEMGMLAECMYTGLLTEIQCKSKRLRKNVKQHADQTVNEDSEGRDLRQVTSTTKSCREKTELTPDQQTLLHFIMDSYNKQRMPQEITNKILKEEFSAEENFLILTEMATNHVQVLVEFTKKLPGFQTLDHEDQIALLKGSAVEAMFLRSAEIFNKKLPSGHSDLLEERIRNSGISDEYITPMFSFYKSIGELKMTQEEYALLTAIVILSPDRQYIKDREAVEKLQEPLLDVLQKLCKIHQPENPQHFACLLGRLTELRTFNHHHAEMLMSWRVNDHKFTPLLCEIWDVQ
Retinoic acid receptor RXR-alpha (Homo sapiens), sequence (P19793 whole entry, looked up): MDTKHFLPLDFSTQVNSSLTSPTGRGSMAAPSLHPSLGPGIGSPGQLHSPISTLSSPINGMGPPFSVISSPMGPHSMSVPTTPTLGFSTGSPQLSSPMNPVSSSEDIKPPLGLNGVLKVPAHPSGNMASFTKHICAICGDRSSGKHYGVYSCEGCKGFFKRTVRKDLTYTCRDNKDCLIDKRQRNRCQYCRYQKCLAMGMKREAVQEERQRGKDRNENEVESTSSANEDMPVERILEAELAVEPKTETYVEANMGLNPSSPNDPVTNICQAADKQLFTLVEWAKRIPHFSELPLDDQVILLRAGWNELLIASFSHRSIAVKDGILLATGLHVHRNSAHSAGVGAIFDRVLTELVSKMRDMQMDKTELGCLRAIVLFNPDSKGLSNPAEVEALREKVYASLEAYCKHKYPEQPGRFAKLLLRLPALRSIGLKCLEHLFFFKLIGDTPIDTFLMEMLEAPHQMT
Fatty acid synthase (Homo sapiens), sequence (P49327 whole entry, looked up): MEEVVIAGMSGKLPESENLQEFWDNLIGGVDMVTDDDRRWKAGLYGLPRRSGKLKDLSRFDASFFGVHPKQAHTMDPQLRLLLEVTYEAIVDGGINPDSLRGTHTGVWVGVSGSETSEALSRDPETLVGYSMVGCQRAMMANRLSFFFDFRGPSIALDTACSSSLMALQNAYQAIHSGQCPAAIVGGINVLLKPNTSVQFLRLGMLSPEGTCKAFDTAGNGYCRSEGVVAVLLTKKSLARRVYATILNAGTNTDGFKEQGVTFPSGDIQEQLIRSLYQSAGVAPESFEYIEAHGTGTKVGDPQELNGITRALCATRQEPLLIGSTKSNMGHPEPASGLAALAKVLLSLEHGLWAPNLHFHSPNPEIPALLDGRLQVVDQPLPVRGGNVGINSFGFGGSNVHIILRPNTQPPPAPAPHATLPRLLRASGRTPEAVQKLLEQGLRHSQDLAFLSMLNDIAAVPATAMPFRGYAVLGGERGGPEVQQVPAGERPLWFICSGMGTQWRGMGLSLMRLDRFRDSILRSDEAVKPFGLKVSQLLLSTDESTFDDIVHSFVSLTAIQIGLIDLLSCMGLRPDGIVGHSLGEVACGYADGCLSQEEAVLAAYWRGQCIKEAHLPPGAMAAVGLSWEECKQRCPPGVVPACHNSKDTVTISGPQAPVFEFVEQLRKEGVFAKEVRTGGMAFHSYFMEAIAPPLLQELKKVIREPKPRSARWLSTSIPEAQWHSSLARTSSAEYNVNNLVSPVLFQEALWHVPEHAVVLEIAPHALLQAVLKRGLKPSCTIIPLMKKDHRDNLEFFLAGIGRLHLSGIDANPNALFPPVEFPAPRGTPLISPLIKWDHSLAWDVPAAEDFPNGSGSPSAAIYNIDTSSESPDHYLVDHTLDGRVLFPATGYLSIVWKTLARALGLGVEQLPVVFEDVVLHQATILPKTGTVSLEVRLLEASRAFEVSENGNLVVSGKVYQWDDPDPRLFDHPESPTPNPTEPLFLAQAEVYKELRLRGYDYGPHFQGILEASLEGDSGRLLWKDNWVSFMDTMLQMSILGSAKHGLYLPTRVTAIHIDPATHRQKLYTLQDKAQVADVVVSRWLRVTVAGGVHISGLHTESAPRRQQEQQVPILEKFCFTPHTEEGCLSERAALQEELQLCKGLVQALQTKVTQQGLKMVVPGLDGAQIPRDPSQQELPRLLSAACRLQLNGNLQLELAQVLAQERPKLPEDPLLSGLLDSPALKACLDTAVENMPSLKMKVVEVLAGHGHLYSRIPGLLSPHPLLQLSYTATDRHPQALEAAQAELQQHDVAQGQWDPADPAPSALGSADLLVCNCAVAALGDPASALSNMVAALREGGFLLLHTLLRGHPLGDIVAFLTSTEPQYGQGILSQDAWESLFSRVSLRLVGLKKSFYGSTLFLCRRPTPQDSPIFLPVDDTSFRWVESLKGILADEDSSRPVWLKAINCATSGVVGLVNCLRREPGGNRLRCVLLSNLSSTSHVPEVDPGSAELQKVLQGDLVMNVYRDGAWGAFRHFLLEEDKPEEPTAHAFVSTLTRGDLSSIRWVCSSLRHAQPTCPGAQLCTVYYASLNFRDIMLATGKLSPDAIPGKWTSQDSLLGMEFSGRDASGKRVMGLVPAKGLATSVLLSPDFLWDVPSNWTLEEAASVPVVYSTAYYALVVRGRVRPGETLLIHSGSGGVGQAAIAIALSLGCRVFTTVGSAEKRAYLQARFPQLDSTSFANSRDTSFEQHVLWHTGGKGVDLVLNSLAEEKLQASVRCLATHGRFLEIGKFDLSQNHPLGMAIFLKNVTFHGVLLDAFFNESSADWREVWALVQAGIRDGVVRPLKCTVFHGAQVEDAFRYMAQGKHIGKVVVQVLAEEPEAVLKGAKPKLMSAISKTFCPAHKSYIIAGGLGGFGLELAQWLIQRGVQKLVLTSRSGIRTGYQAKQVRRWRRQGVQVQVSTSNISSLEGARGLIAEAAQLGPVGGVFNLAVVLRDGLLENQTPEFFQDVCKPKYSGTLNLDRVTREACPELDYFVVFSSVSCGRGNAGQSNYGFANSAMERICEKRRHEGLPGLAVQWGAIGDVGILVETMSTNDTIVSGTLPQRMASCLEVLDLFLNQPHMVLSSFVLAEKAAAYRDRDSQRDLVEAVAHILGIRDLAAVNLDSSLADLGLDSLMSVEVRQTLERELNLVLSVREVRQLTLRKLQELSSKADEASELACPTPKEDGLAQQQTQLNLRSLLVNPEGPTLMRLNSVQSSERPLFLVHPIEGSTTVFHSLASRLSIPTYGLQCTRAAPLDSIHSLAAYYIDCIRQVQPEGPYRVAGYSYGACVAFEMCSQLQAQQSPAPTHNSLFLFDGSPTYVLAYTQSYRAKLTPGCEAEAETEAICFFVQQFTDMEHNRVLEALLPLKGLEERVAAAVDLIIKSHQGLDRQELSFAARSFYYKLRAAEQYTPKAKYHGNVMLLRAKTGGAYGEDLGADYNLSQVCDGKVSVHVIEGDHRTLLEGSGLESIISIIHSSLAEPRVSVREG

As to `CC(C)(C)c1cccc(C(C)(C)C)c1O`, the AC50 was 78.7 µM (active) in assay [1] and 79.8 µM (active) in [2]. The outcome in [2], in assay [3], in [4], in assay [5], in assay [6] and in [7] was inactive.

On to `O=[N+]([O-])c1ccc(O)cc1`, for which the molecule was classed as inactive in [2], in assay [4], in assay [5], in [8], in [10] and in assay [6]. The result in [11], in assay [12] and in assay [7] was inactive. Besides, the AC50 in assay [9] was 27.3 µM (active).

As to `ClC1=C(Cl)C(Cl)(Cl)C(Cl)=C1Cl`, the result in [4], in assay [5], in [6], in assay [12] and in assay [7] was inactive.

As for `OCCC(F)(F)C(F)(F)C(F)(F)C(F)(F)C(F)(F)C(F)(F)C(F)(F)C(F)(F)F`, the outcome in assay [2], in assay [3], in assay [6], in [11], in assay [12] and in [7] was inactive.

For the molecule `CC(C)CCCCCCOC(=O)CCCCC(=O)OCCCCCCC(C)C`, the molecule was classed as inactive in assay [1], in assay [2], in [3], in assay [4], in [5] and in [6]. For the same molecule, the molecule was classed as inactive in assay [12] and in assay [7].

Regarding `CCCOc1sc(C(=O)N2CCC(c3cc(CN)ccc3F)CC2)c(C)c1Br`, the outcome in assay [4], in [5], in [6], in assay [12] and in assay [7] was inactive.

As to `CN1CCN(c2ccccc2/C=C2\SCCN(c3ccc(Cl)c(Cl)c3)C2=O)CC1`, the molecule was classed as inactive in [4], in assay [5], in [6], in [12] and in assay [7].

With `N#C[C@@H]1CC(F)(F)CN1C(=O)CNC1CC2CCC(C1)N2c1ncccn1` (stereo partly drawn), the call in assay [13], in [2], in [3], in [4], in assay [5] and in assay [6] was inactive. Besides, the outcome in assay [11], in assay [12] and in assay [7] was inactive.

For `CCC(C)(C)C1CCC(O)CC1` (stereo not drawn), the outcome in assay [2], in [3], in assay [4], in assay [5], in [6] and in assay [11] was inactive. Further, the molecule was called inactive in [12] and in [7].

For `CCCCCCCCC(=O)O`, the molecule was classed as inactive in assay [2], in assay [3], in [14], in [8], in [9] and in assay [15]. In addition, the outcome in assay [16], in assay [17], in [18], in [19], in assay [10] and in [6] was inactive. In addition, the call in assay [12] and in assay [7] was inactive.
